Results: PubChem BioAssay AID778 (Sanford-Burnham Center for Chemical Genomics, 2007)
Out of some 96,000 compounds screened, about 20,000 (21%) were called active. Only a sample is shown. A number with no mark means an inactive call.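 Rule for the calls: active = CYP2C19 inhibition above a set limit at 5 µM in the primary screen (cut at about 50% in these data); inactive = the rest.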

Target: Cytochrome P450 2C19 (Homo sapiens) (UniProt P33261)
Experiment: blockers of cytochrome P450 2C19 activity – biochemical, luminescence, ADME assay, primary screen (AID 778);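 note: plate controls were negative control wells for no effect and 2.5 mM tranylcypromine positive control for full effect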
Conditions: CYP2C19 Supersomes, luciferin-H EGE luminescence, 30 min; at 5 µM; active compounds read high

Chain of Cytochrome P450 2C19 (Homo sapiens) (P33261 whole entry, looked up): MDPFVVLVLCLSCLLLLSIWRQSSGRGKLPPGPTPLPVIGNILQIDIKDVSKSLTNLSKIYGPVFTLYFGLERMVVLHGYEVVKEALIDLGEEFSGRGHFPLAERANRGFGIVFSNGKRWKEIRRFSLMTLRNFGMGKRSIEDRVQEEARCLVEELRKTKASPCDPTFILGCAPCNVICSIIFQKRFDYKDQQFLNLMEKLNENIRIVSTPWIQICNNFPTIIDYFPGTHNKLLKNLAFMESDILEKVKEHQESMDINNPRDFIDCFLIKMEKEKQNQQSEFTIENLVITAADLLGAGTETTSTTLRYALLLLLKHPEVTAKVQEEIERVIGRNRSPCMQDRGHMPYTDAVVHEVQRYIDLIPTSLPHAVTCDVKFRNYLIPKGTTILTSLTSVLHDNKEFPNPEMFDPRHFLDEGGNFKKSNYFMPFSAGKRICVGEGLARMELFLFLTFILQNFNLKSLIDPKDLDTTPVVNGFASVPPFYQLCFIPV

Row | Compound | inhibition
1 | CCCCCn1c(=O)c(C(=O)Nc2c(C)n(C)n(-c3ccccc3)c2=O)c(O)c2ccccc21 | 1.4%
2 | COC(=O)C(c1ccccc1)N1CCCCCC1 (centres undefined) | 12.8%
3 | CN(C)C(=O)NC(O)C(Cl)(Cl)Cl (centres undefined) | 23.9%
4 | C=Cn1ccnc1P(=S)(c1cc(N(CC)CC)ns1)c1nccn1C=C | 18.8%
5 | CC[N+](CC)(CC)CCCCCCCCCC[N+](CC)(CC)CC | 14.9%
6 | Cc1ccc2c(c1)C1CN(C)CCC1N2C(=O)Cn1nnc(-c2ccccc2F)n1 (centres undefined) | 8.3%
7 | CCC(=NCc1ccco1)c1c(O)n(Cc2ccccc2)c(=O)[nH]c1=O | 49.6%
8 | COC(=O)CN1C(=O)C2(C(C(=O)OC)=C(N)Oc3ccccc32)C2=C1CC(C)(C)CC2=O (centres undefined) | 18.2%
9 | N[C@@H](Cc1c[nH]c2ccccc12)c1nnc(SCc2c(F)cccc2Cl)o1 | 74.1% (active)
10 | CCOC(=O)C1=C(C)OC(N)=C(C(=O)OC)C12C(=O)Nc1ccc(Br)cc12 (centres undefined) | 62.4% (active)
11 | COc1cc(Cn2c(N)c(C(=O)NCc3ccco3)c3nc4ccccc4nc32)cc(OC)c1OC | 93.2% (active)
12 | CCCC(C)n1[nH]c(=O)c2c1NC(=O)CSC2c1ccc(OC)c(OC)c1 (centres undefined) | 7.2%
13 | CC(C)(C)c1ccc(CN2C(=O)CN=C(c3ccccc3)c3ccccc32)cc1 | 16.5%
14 | CCOC(=O)c1c(N)n(Cc2ccccc2)c2nc3ccccc3nc12 | -1%
15 | CCOC(=O)C1SC2(C(F)(F)C(F)F)CC1(O)c1c(c(OC)c3occc3c1OC)O2 (centres undefined) | 92.1% (active)
16 | CCCCCCN=C(CC)c1c(O)n(CCCC)c(=O)[nH]c1=O | 73.6% (active)
17 | Cc1ccc(C)c(NC2=NCCCS2)c1 | 7.4%
18 | NC(=O)Nc1cccc(C(F)(F)F)c1 | 26.2%
19 | CCOC(=O)C1CN(C)CCC1=O (centres undefined) | -3.5%
20 | COc1ccccc1-n1c(O)c(C=NC2CC2)c(=O)[nH]c1=O | 42.1%
21 | CCCCCn1c(=O)c(C(=O)NCc2ccccn2)c(O)c2ccccc21 | 26%
22 | O=C(O)C1CSC(c2cccnc2)N1 (centres undefined) | -10.8%
23 | COc1ccc(CCn2c(O)c(C=NC3CC3)c(=O)[nH]c2=O)cc1OC | 94.9% (active)
24 | CC(=O)N1CN2CN(C(C)=O)CC(C(=O)c3ccc(Br)cc3)(C2)C1 | -5.5%
25 | CCN(CC)P(=O)(Oc1cccc(C)c1)N(CC)CC | 78.8% (active)
26 | OC(CNC1CCCCC1)c1ccccc1 (centres undefined) | 58.5% (active)
27 | O=C(CSC1c2ccccc2-c2ccccc21)N/N=C/c1ccccc1 | 25.3%
28 | O=C(c1cc(S(=O)(=O)N2CCOCC2)ccc1F)N1CCC2(CC1)OCCO2 | -8%
29 | Cc1cc(C)cc(NC(=S)NC2CC3CCCC(C2)N3Cc2cccs2)c1 (centres undefined) | 22.1%
